± gives the standard deviation of the averaged measurements. Whole data set: some 25,000 sequences, median “ln(normalized median fluorescence intensity)” near 7.9, cut for the highest 2% near 11. Shown is part of a subset that was picked to be rich in the highest values.

In the assay the test system is PfAP2-I AP2 domain 3 (GST-tagged). Kind of assay: gcPBM binding intensity (ln(normalized median fluorescence intensity)); higher = stronger DNA binding. The gist of the method: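 GST-fused DNA-binding domains of P. falciparum, expressed in E. coli, were applied at about 25 μg on average for 1 h to an Agilent 4 × 180k array of primer-extended double-stranded 36-bp intergenic genomic probes and negative controls. Binding intensity is the highest Masliner-normalised natural-log median intensity across replicate spots of either probe orientation, measured with Alexa488 anti-GST antibody and a 488 nm scan.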
As to “GTGCTAAAAGTATATGCACACACATATATATGCACA [CACACA_site8472]”, the “gcPBM binding intensity (ln)” value was 10.9 ± 0.55. For the sequence “TATCAAAGTAGAAGAGATCGATGTCATATTGTGATG [GTGCAC_negctrl_site42]”, the “gcPBM binding intensity (ln)” value was determined as 7.73 ± 0.75.

For “TATTTTATTTGTATATTCATTTGTATAATATAAATA [TGCATGCA_negctrl_site267]”, the “gcPBM binding intensity (ln)” value was 7.37 ± 0.55. As to “AAAAAAAAAAATATAACACACAAAAAATTGTATCGA [CACACA_site1144]”, the “gcPBM binding intensity (ln)” value was 7.53 ± 0.26. TTATTTTTGTTCATAGTGCATAGAATTTATACATAT: the “gcPBM binding intensity (ln)” value is 9.91 ± 0.33. With “AAATATTATAGCACCACACACTTATTTTATATATAT [CACACA_site5281]”, the “gcPBM binding intensity (ln)” value turned out to be 10.8 ± 0.86.

As for “ATTTTTAATTTTTTCACACATATATTTAAAATAAAA [CACACA_site4799]”, the “gcPBM binding intensity (ln)” value worked out at 7.94 ± 0.49. Regarding “ATAATCAACATTAGGTGTACAAAATATGTATGTTTT [XGTACX_site6696]”, the “gcPBM binding intensity (ln)” value is 8 ± 0.59. For the sequence “TTATAATATGGATACACACACATATATAAATATATA [CACACA_site5314]”, the “gcPBM binding intensity (ln)” value is 7.68 ± 0.38. As for “AATTTTTTTTTTAGACGTACAAGAAAAAACAAAAAA [XGTACX_site4990]”, the “gcPBM binding intensity (ln)” value was 8.15 ± 0.55. Take “ACCCTATTTATATATACACACACATATATAAATAAA [CACACA_site8980]”: the “gcPBM binding intensity (ln)” value was 8.24 ± 0.36. In the case of “CATATTGGTATGCTCATGCACTTTTATTTTGTTATT [GTGCAC_site9553]”, the “gcPBM binding intensity (ln)” value was 8.52 ± 0.53.

“TTTTTCTATAAAAAATGTACATATTTTATGAAGGAA [XGTACX_site821]”: the “gcPBM binding intensity (ln)” value worked out at 7.96 ± 0.5. Turning to “TTTGTTTTTTTGAGAGTGCAATATATATAAAAAGGG [GTGCAC_site9691]”, the “gcPBM binding intensity (ln)” value turned out to be 11.2 ± 0.64.

With TATATATATATATATGTGCACATATATATGATATTA, the “gcPBM binding intensity (ln)” value was determined as 9.79 ± 0.28. For the sequence GTCATCAAGTATTAAGTGCATTAAAAATAAAATATA, the “gcPBM binding intensity (ln)” value came out at 11.3 ± 0.62.

On to “ATTTCTCAATCGTAATGTACAAAAAAAAGGGAAAAG [XGTACX_site2781]”, for which the “gcPBM binding intensity (ln)” value was determined as 7.9 ± 0.58. As for “GTATTATTATTTTATGCATGTACATTGAATTATATT [TGCATGCA_site34]”, the “gcPBM binding intensity (ln)” value stood at 8.26 ± 0.44.

Consider “ATATTTTCTTTTTAAAGTACATATTTGATTACAATA [XGTACX_site8414]”, for which the “gcPBM binding intensity (ln)” value came to 7.66 ± 0.5. For the sequence “AATATTTATAAATTTACACACACACCGGTGAACATA [CACACA_site8579]”, the “gcPBM binding intensity (ln)” value came to 7.79 ± 0.57. “TAATGGAAACCATTTATTTTCTGCAATATATTTTTT [CACACA_negctrl_site1653]”: the “gcPBM binding intensity (ln)” value came to 7.67 ± 0.35. Turning to “TTTTTTGCTAAGTGTACACAAATGTTTATTAATTTA [CACACA_site5859]”, the “gcPBM binding intensity (ln)” value is 8.42 ± 0.27. With “ATTCAATATTTATACACACACACTTTTAATAATTAA [CACACA_site7725]”, the “gcPBM binding intensity (ln)” value amounted to 8.05 ± 0.55. For GATAATCAGAATGGGGTGCAAAGAAAAAAAAAAAAA, the “gcPBM binding intensity (ln)” value is 10.7 ± 0.46. For GTTTATTTATTTTATGTGCACATATAACAAAAAAAA, the “gcPBM binding intensity (ln)” value worked out at 10.36 ± 0.028.

As for “TTATTAAATTCATAAGTGCATTTATGATTAATTTTT [GTGCAC_site9749]”, the “gcPBM binding intensity (ln)” value is 9.86. Consider “TTTTTTTCATAATATACACACAAAAAAAAAAAAAAA [CACACA_site3224]”, for which the “gcPBM binding intensity (ln)” value turned out to be 8.12 ± 0.68. As to “TTCATTTTTTGCTTTCAACACACATACAATATATAT [CACACA_site9369]”, the “gcPBM binding intensity (ln)” value was found to be 8.01 ± 0.49. As for “ATATCGGGTGCATTAACACACATTTATTTGAATAAA [CACACA_site2350]”, the figure is 11.7 ± 0.79; as for “TATTTATAAATGAACACACACGCAATTTGAATCGAA [CACACA_site3371]”, 8.04 ± 0.46; as for “ATGGTGCAACATTATGCACACCGTTAAATAACTAAT [CACACA_site9280]”, 11.5 ± 0.7.

Turning to “ATACAAGAATTAAACACACACAAAATATAAATTCTT [CACACA_site3005]”, the “gcPBM binding intensity (ln)” value worked out at 7.85 ± 0.71. For “AATAAATATAGGAATACACACAATATAAATGTATTG [CACACA_site3366]”, the “gcPBM binding intensity (ln)” value is 7.5 ± 0.62. On to “ATATTTCTGTCAAGCACACATAATATTAAAATATGT [CACACA_site4330]”, for which the “gcPBM binding intensity (ln)” value came out at 7.91 ± 0.49.

Turning to “AAAATATAATATATTGCACACAAAAAGTGAATTATT [CACACA_site8489]”, the “gcPBM binding intensity (ln)” value was found to be 10 ± 0.62. For the sequence “GAAAAAATAAAATAAAGTACATAACTATAATAAAAA [XGTACX_site4807]”, the “gcPBM binding intensity (ln)” value is 7.9 ± 0.34. For the sequence “ATATATATGTATACATGTACATATTTTATTATGTGC [XGTACX_site7207]”, the “gcPBM binding intensity (ln)” value came to 7.9 ± 0.61. With “ACTTTTTATTTTTTACTATATATATATATATATATG [TGCATGCA_negctrl_site463]”, the “gcPBM binding intensity (ln)” value worked out at 8.31 ± 0.44. With “GAAAATATTATAGCACCACACACTTATTTTATATAT [CACACA_site2265]”, the “gcPBM binding intensity (ln)” value was found to be 10.5 ± 0.71. As for “ATATAATAAATGTAGGTGCATAAAAATATTTTGTTA [GTGCAC_site9780]”, the figure is 11 ± 0.45. With “GAATAATATGGACATACACACATATACATACCTATA [CACACA_site7075]”, the “gcPBM binding intensity (ln)” value was found to be 8.07 ± 0.59. For “AAAATTAAAAATAACACACACATATATATATTTATA [CACACA_site2776]”, the “gcPBM binding intensity (ln)” value worked out at 7.66 ± 0.34. For the sequence “ATAATTACATAGATTGGTACACATTTTTGATTGTAT [XGTACX_site3802]”, the “gcPBM binding intensity (ln)” value came out at 7.71 ± 0.44. Consider “AAAAAATAGAATATAAAAATAAAGGAATTAAATTAA [XGTACX_negctrl_site420]”, for which the “gcPBM binding intensity (ln)” value was found to be 7.33 ± 0.75. In the case of “TTCTTTGTAGTATATTAACACACAACTGTTTATAAT [CACACA_site9305]”, the “gcPBM binding intensity (ln)” value turned out to be 8.02 ± 0.59.

Turning to TTTTTATTTTCATATGTGCACTTATATATATATATA, the “gcPBM binding intensity (ln)” value worked out at 10.82 ± 0.099. On to “AAAAATATATAACAAAGTACATATATATTTAGTAAT [XGTACX_site8791]”, for which the “gcPBM binding intensity (ln)” value was found to be 7.43 ± 0.4.

Source of the values: the supplement of paper PMC11417369.
